The results in this text go back to PubChem BioAssay (NCI).

About 83,000 compounds went through this panel and 20% of them were active in at least one assay; those are over-represented in the sample as a whole.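 Growth was measured after 48 h exposure to one concentration of compound in 96-well plates. Values under 10 count as active.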 Unmarked numbers belong to inactive results. Calls of active or inactive are those of the source.

What all share (test): NCI-60 one-dose screen, 48 h (100 = growth as untreated, 0 = no growth, -100 = all killed)
What all share (conditions): 10 µM unless noted

The test system of experiment [1] is SK-MEL-2 melanoma.
The subject of experiment [2] is EKVX NSCLC.
The subject of experiment [3] is UO-31 renal.
Experiment [4] concerns TK-10 renal.
Experiment [5] has as its system ACHN renal.
The test system of experiment [6] is A498 renal.
Experiment [7] relates to CCRF-CEM leukemia.
In experiment [8] the test system is MOLT-4 leukemia.
The test system of experiment [9] is SN12C renal.
Experiment [10] relates to CAKI-1 renal.

Consider `O=C1OC2C(I)C3CC2C1C3c1ccccc1` (stereo unspecified), for which the growth in experiment [1] is 128%; in experiment [2] it was 129%; in experiment [3], 95.8%; in [4] it was 145%; in experiment [5], 102%; in experiment [6], 114%. Also, the growth is 110% in experiment [7] and 102% in experiment [8].

On to `CN1Cc2c(cc(CN3CCCCC3)n2C)C(c2ccc(Br)cc2)C1` (stereo unspecified), for which the growth in [1] is 114%; in experiment [2], 77.2%; in [9] it was 84.8%; in experiment [4], 92.3%; in [10], 83.7%; in [6] it was 98.1%. The growth in experiment [7] was 88.2%; in experiment [8] it was 92.5%.

`O=[N+]([O-])c1c(F)cccc1Nc1cccc(F)c1`: the growth in experiment [1] is 103%; in [2] it was 103%; in experiment [3] it was 78.3%; in experiment [4], 113%; in experiment [5], 101%; in experiment [10], 101%. For the same molecule, the results for the growth in [6] and in [8] were 80.8% and 93.8%, respectively.

As to `COc1ccc(-c2c(C)noc2-c2ccc(O)cc2O)cc1`, the growth was 101% in experiment [1]; 85.7% in [9]; 87.3% in experiment [3]; 99.8% in experiment [4]; 90.3% in [5]; 95.8% in experiment [10]. For the same molecule, the results for the growth in [6], in [7] and in experiment [8] were 88%, 71.7% and 59.1%, respectively.

On to `COc1ccc(-c2cc(/C=C3\C(=O)Nc4ccc(Cl)cc43)[nH]n2)cc1`, for which the growth in [1] is 51.2%; in experiment [9], 63.1%; in experiment [3], 64.4%; in experiment [4] it was 86.9%; in [5] it was 56.7%; in [10], 65.8%. The growth in experiment [6] was 65.7%; in experiment [7] it was 35.5%; in experiment [8], 25.1%.

On to `C=CC[N+]1(CCO)CCN=C1CCCCCCCCCCCCC` (stereo unspecified), for which the growth in experiment [1] is -64.2% (active); in experiment [2] it was -29.4% (active); in [3], -60.7% (active); in experiment [4], -87% (active); in [5] it was -91.9% (active); in experiment [10], -47.7% (active). Also, the growth in experiment [6] was 82.6%; in experiment [7], -40.6% (active); in [8], -42.6% (active).

As to `OCC1C2C=CC(C2)C1CO` (stereo unspecified), the growth in [1] was 114%; in experiment [2], 102%; in [3] it was 93.1%; in experiment [4], 112%; in experiment [5] it was 105%; in [6] it was 92.5%. Moreover, the growth in experiment [7] is 126%; in [8], 97.9%.

As to `COc1cc(C2C(C(=O)c3cccs3)=C(O)C(=O)N2CCN2CCOCC2)cc(OC)c1OC` (stereo unspecified), the growth was 102% in [1]; 104% in experiment [9]; 97.3% in [3]; 99.2% in experiment [4]; 102% in experiment [5]; 101% in experiment [10]. Moreover, the growth is 84.8% in experiment [6], 120% in experiment [7] and 129% in experiment [8].

With `COc1nc2c(cc1S(=O)(=O)c1ccccc1)CCc1c-2cnn1-c1ccc(Cl)cc1`, the growth in [1] was 97.2%; in [2] it was 90.4%; in [3], 99.3%; in experiment [4], 110%; in experiment [5], 102%; in experiment [10], 90.8%. Besides, the growth is 82.4% in [6], 84.2% in experiment [7] and 86.3% in [8].

Take `N=S(=O)(NC(=O)c1ccc(Cl)cc1Cl)c1ccc(Br)s1` (stereo unspecified): the growth in experiment [1] was 116%; in [9], 94.4%; in [3], 79.4%; in [4], 98.4%; in experiment [5], 95.6%; in experiment [6] it was 61.2%. Besides, the growth was 87.2% in experiment [7] and 98.5% in [8].

`Cn1cc(-c2csc(-c3cn(C)c4ncccc34)n2)c2ccccc21`: the growth in experiment [9] is 56.4%; in [3], 51.2%; in experiment [4] it was 50.3%; in [5] it was 57.4%; in [10], 35.1%; in experiment [6] it was -0.625% (active). For the same molecule, the values for the growth in experiment [7] and in [8] were 10.1% and 14.6%, respectively.

In the case of `CCOC(=O)/C=C/c1ccc(C(=O)OCC)[nH]1`, the growth was 47% in experiment [1]; 80.7% in [9]; 72.1% in experiment [3]; 62.6% in experiment [4]; 64.9% in experiment [5]; 35.5% in [10]. Further, the growth is 49.8% in [6], 82.8% in experiment [7] and 75.8% in [8].

With `Nc1ccc(N2CCOCC2)cc1`, the growth is 91.8% in experiment [1]; 94% in experiment [9]; 73.5% in experiment [3]; 91.8% in experiment [4]; 86.8% in experiment [5]; 103% in experiment [6]. Further, the growth in experiment [7] is 124%; in experiment [8], 118%.

With `Cl/C(=N\Nc1ccccc1)c1ccccc1`, the growth was 96.6% in experiment [1]; 93.2% in [9]; 72.8% in experiment [3]; 96.8% in experiment [4]; 92.5% in experiment [5]; 67.3% in experiment [10]. The growth in experiment [7] was 89.4%; in [8], 80.1%.

For the molecule `Cc1noc(C)c1-c1cc(O)cc(C(O)c2ccccc2)c1` (stereo unspecified), the growth in [1] is 60.4%; in experiment [9] it was 74.5%; in experiment [3], 16.9%; in experiment [4], 12.6%; in [5], 60.6%; in experiment [6] it was -3.34% (active). For the same molecule, the growth was 46.7% in [7] and 58.8% in experiment [8].
